SARS PLpro yeast = SARS-CoV PLP inhibition in yeast; S. cerevisiae expressing SARS-CoV PLpro, growth rescue; Potency, µM (series often up to 32.9 µM), for inactives: at the top dose activity, positive = growth rescue, usual class: activators; 330,000 tested, 0.19% active; AID 485353; calls by dose curve; further: potency means the concentration at half of the fitted maximal effect; 0% is about no effect; nearly all actives have a fitted effect of over 55% in size
HCMV antiviral = blocks human cytomegalovirus replication; activity change, negative = inhibition, % at 57.5 µM; AID 1259415; HFF cells, HCMV-luciferase reporter, 72 h; hits give low values; 410,000 tested, 4.5% active; in the data active means activity change below about -60%; inconclusive means no clear call, values can overlap the other calls; inactive means above about -39%; further: on the % scale 0 is the no-effect control and ±100 the full control effect
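Human foreskin fibroblasts infected with luciferase-reporter HCMV at MOI 1 PFU/cell, compounds at two doses. Luciferase measured 72 h post infection; normalized to buffer-only basal and Salinomycin (10uM) controls.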
HCV inh = inhibitors of hepatitis C virus infection; Huh7.5.1 HCVcc-Cre infection, luciferase reporter, 44 h; Potency, µM (highest dose often 41.8 µM), for the others: top-dose activity change, negative = inhibition, usual class: inhibitors; 340,000 tested, 3.4% active; AID 651820; active means well fitted inhibition curve with a large enough effect; inconclusive means small, poorly fitted or top-dose-only effect, or another doubt; inactive means no such curve, though single readings can be large or run the other way; further: potency means the concentration at half of the fitted maximal effect; on the % scale 0 is the no-effect control and ±100 the full control effect
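Cells seeded at 1,000/well and cultured 4 h, then compounds added followed by HCVcc-Cre virus (~0.5 moi). After 44 h further culture, luciferase substrate was added, plates held 15 min at room temperature, and luminescence read for 15 sec.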
LASV entry inh = inhibitors of Lassa virus binding or cell entry. 300,000 tested, 1.2% active. Potency, µM (titrated, usually from 37.9 µM), for inactives: top-dose activity change, negative = inhibition, most hits filed as inhibitors. Lassa virus pseudotype entry inhibition, cell reporter; calls by dose curve; tested in HEK293 cells; further: potency means the concentration at half of the fitted maximal effect; on the % scale 0 is the no-effect control and ±100 the full control effect; nearly all actives have a fitted effect of over 50% in size
MARV entry inh = inhibitors of Marburg virus binding or cell entry. Potency, µM (series often up to 37.8 µM), inactives show top-dose activity change, negative = inhibition, usual class: inhibitors. 300,000 tested, 1.8% active. Marburg virus pseudotyped entry inhibition, cell reporter; calls by dose curve; tested in HEK293 cells; further: potency means the concentration at half of the fitted maximal effect; on the % scale 0 is the no-effect control and ±100 the full control effect
FMDV antiviral = blocks foot and mouth disease virus | AID 1159524 | FMDV antiviral cell-based qHTS | 410,000 tested, 1.2% active | Potency, µM (highest dose often 57.9 µM), without a hit: at the highest dose activity change, negative = inhibition, most hits filed as inhibitors; calls by dose curve; tested in HEK293T cells; further: read-out not given here; potency means the concentration at half of the fitted maximal effect; on the % scale 0 is the no-effect control and ±100 the full control effect; nearly all actives have a fitted effect of over 45% in size
* marks the source's active call; other numbers are inactive results; ? = inconclusive; . = not tested or not shown; [ ] = dose if it differs, or a comment. This is a sample that favours compounds with a hit; in the whole collection about 8% have one here.

SMILES | SARS PLpro yeast | HCMV antiviral | HCV inh | LASV entry inh | MARV entry inh | FMDV antiviral
COc1ccc2nc(NC(=O)Nc3ccccc3OC)sc2c1 | 3% | 64 | ? | ? | ? | -18%
COc1ccc(-c2noc(COc3cc(C)c(Br)c(C)c3)n2)cc1OC | . | 6 | . | 5%[46.1 µM] | -1%[46.1 µM] | -21%
O=C(CCCCn1c(=O)[nH]c2ccccc2c1=O)N1CCN(c2cccc(C(F)(F)F)c2)CC1 | -16% | -34 | 11µM* | 16µM* | 9.2µM* | -28%
CCOc1ccccc1NC(=O)C1CCN(C(=O)Cc2ccccc2)CC1 | 0% | -6 | 2.2µM* | ? | 2%[46.1 µM] | -2%
CC(CN1CCN(C)CC1)OC(=O)c1ccc(F)cc1 (stereo not drawn) | 1% | -71* | 3% | ? | 7% | 7%
CCNc1ncc2nc(CCc3ccccc3)c(=O)n(CCOC)c2n1 | . | . | . | . | . | 14%
CC1CCN(c2nc3ccc(C(=O)NCc4ccccc4Cl)cc3s2)CC1 | . | 18 | . | ? | ? | -3%
Fc1ccc(-n2cc(-c3ccccc3)c3c(=S)nc[nH]c32)cc1 | 2% | ? | ? | 5µM* | ? | -27%
Cc1ccc(NC(=O)CCc2ccc(S(=O)(=O)NC3CCCCC3)cc2)cc1 | 3% | -17 | ? | -13% | ? | 4%
COc1ccccc1-c1cc(NC(C)=O)c2ncc(-c3cccc(C(F)(F)F)c3)n2c1 | . | 15 | . | . | . | -28%
Cc1cc(C)cc(-n2c(SCC(=O)Nc3ccccc3)nc3c(oc4ccccc43)c2=O)c1 | . | 1 | . | . | ? | 0%
COc1cc2ccccc2cc1C(=O)N1CCN(c2nc3c(C)cc(C)cc3s2)CC1 | . | 7 | . | 5%[46.1 µM] | . | -8%
Cc1ccc(/C=C2\SC(=S)N(CCCC(=O)Nc3ccc(O)cc3)C2=O)cc1 | 0% | -95* | -29% | ? | 14%[46.1 µM] | -5%
CCn1cc(C(=O)O)c(=O)c2cc(F)c(N3CCN(C(=O)Nc4ccccc4)CC3)cc21 | -1% | -84* | -23% | 11% | 11% | -25%
COc1cc(C2C3=C(COC3=O)Oc3cc4c(cc32)OCO4)cc(OC)c1OC(C)=O (stereo not drawn) | . | -69* | 4% | ? | ? | 7%
S=C1NCN(CCc2ccccc2)CN1Cc1ccccc1 | 0% | -62* | -24% | . | -1% | -17%
CCN(CC)CCNC(=O)c1ccc(NC(=O)c2cc(S(=O)(=O)N3CCCCC3)ccc2N2CCOCC2)cc1 | . | -14 | 29% | 5% | ? | 1%
Cc1ccc(-n2ncc3c2ncn2c(C)nnc32)cc1C | 1% | -67* | 1% | -12% | -10% | .
CCCOc1ccc(Br)cc1CSC(=N)N | ? | -95* | ? | ? | 7.3µM* | ?
O=C1c2cccc(OCc3ccc(F)cc3)c2CCN1Cc1ccc(F)cc1 | -25% | -82* | 6.3µM* | ? | ? | ?
CCC(C)NC(=O)c1cn(CC)c2cc(N3CCN(C(=O)c4ccco4)CC3)c(F)cc2c1=O (stereo not drawn) | 2% | -23 | 14µM* | ? | 4%[46.1 µM] | -18%
CCCCCCCCNc1ncnc2[nH]ncc12 | . | -76* | 11µM* | -5%[46.1 µM] | ? | -27%
O=C(CSc1nccn1Cc1ccco1)Nc1cc(C(F)(F)F)ccc1Cl | . | -23 | . | -9%[46.1 µM] | . | 7%
O=C(Nc1ncc(Cc2ccc(SC(F)F)cc2)s1)c1ccc(OC(F)F)cc1 | 4% | -86* | ? | ? | 5.6µM* | ?
CCOC(=O)C(=CNc1cc(Cl)c(-c2ccco2)c(Cl)c1)C(=O)OCC | -1% | 9 | 13µM* | . | . | -26%
SMILES | SARS PLpro yeast | HCMV antiviral | HCV inh | LASV entry inh | MARV entry inh | FMDV antiviral
Cc1cccc(N=C2NC(=O)S/C2=C\c2ccco2)c1 | 5% | -35 | -16% | -1% | -37% | 6%
NC(=O)c1c(NC(=O)c2ccncc2)sc2c1CCCCCC2 | -2% | -16 | ? | 7%[46.1 µM] | ? | -8%
S=C(Nc1ccc(Cl)c(Cl)c1)NC1CCN(Cc2ccccc2)CC1 | -1% | -78* | 14µM* | ? | ? | 14µM*
COc1ccc(CCNCc2ccc(SC)cc2)cc1 | 2% | -20 | 21% | 17% | ? | .
COc1ccc(OC)c(C(C)NC(=O)Cn2c(=O)cc(C)c3c(C)nn(-c4ccc(C)cc4)c32)c1 (stereo not drawn) | . | 12 | . | 0%[46.1 µM] | . | -5%
CCCCSc1nsc(NC(C)=O)n1 | -19% | 46 | 1% | 6% | -7% | 19%
Nc1c(-c2nc(-c3cccs3)no2)nnn1-c1cccc(Cl)c1 | . | 31 | . | ? | . | 22%
CN1CCN(C(=O)c2sc(=S)n(-c3ccccc3)c2N)CC1 | 4% | -92* | 19% | -2% | ? | 2%
COC(=O)[C@@H]1C[C@]2(OC(=O)c3ccccc3)C=CC(=O)C[C@@H]2N1C(=O)OCc1ccccc1 | -5% | -98* | ? | 7.3µM* | ? | 22µM*
COc1ccc(S(=O)(=O)N2CCCCC2)cc1NC(=O)CN(Cc1ccco1)Cc1ccco1 | -4% | -70* | 10µM* | . | . | ?
O=C1c2ccccc2-c2onc3ccc(NCc4ccco4)c1c23 | -12% | . | 10µM* | -24% | ? | ?
CCOC(=O)c1ccc(COc2ccc(C(C)C)cc2)o1 | -1% | 25 | 4% | ? | ? | 5%
Cc1ccc(S(=O)(=O)c2nnn(CC(=O)Nc3ccccc3C)c2N)cc1 | . | 0 | . | 15%[46.1 µM] | 3%[46.1 µM] | -2%
CCNc1ccc(Br)cc(C(=O)/C=C/c2c(Cl)cccc2Cl)c1=O | -35% | . | 13µM* | ? | ? | 32µM*
O=C1c2ccc3c4c(ccc(c24)C(=O)N1c1cccc(O)c1)CC3 | 0% | ? | 13% | 2% | -28% | 11%
COCCNC(=O)c1cc2cc3ccc(OC)cc3nc2o1 | 6% | 21 | 9% | . | . | 28%
COc1ccc(CN2C(=O)CS/C2=N/N=C/c2ccccc2)cc1 | -1% | 53 | 13µM* | . | . | 14%
CCOC(=O)c1cnc(-n2nc(C)cc2C)nc1NC(C)c1ccccc1 (stereo not drawn) | -3% | -97* | ? | -3% | 25% | 0%
CCN(CC)CCc1c(C)[nH]c(C(=O)OCc2ccccc2)c1C | -8% | -40 | ? | -9% | 26µM* | 7%
COc1ccc(-c2csc3nc(-c4cccnc4)nc(Cl)c23)cc1OC | -20% | -71* | ? | ? | ? | ?
CCS(=O)(=O)N1CC(=O)N(c2ccc(Cl)cc2)C(C)(C(=O)NC2CCCCC2)C1 (stereo not drawn) | . | 0 | . | 21%[46.1 µM] | . | -17%
COc1ccccc1N1CCN(C(=O)Cn2ncc3ccsc3c2=O)CC1 | . | 0 | . | 4%[46.1 µM] | 13%[46.1 µM] | -17%
Cc1nc(SCC(=O)NCc2ccco2)c2c(C)c(C)sc2n1 | -5% | -35 | ? | ? | 15µM* | -2%
COc1ccc(-n2cc(C(=O)NCCc3ccc(C)cc3)c3ccccc3c2=O)cc1 | . | -31 | . | -18%[46.1 µM] | . | -8%
O=C1CC(c2ccccc2)CC(O)=C1C=NCc1ccccc1Cl (stereo not drawn) | 0% | -81* | -24% | -22% | ? | .

From PubChem
